Screens from PubChem.
Sampled rows, rich in hits. Any-hit rate of the full collection: about 22%.
CYP2C19 activ = activators of human cytochrome P450 2C19; P33261; recombinant CYP2C19, luciferin-H EGE luminescence; hits give high values; 0 = fully inhibited enzyme, 1 = untreated enzyme; activation factor at 5 µM; 96,000 tested, under 10 active;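 active = activation factor of at least 2 at 5 µM in the primary screen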;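 also: 0 = wells with 2.5 mM tranylcypromine and 1 = vehicle-only wells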
Target sequence (P33261 whole entry, looked up): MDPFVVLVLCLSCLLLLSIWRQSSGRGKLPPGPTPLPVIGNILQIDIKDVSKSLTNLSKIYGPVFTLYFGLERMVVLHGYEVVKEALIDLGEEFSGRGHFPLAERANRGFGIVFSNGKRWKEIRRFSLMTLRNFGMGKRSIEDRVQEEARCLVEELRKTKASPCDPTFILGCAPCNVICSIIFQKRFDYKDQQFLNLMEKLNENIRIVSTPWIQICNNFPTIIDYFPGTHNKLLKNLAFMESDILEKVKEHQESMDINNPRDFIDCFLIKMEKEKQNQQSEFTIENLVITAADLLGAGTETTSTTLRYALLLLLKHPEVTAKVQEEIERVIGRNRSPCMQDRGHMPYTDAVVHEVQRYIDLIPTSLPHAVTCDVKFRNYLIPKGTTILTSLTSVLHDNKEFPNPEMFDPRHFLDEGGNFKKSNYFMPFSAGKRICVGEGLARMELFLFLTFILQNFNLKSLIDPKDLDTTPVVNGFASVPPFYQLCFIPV
CYP2C9 inh = human CYP2C9 inhibition | P11712 | hit rate 20% among 96,000 | inhibition, % at 5 µM | CYP2C9 Supersomes, luciferin-H conversion, luminescence;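 active = blocking of liver enzyme CYP2C9 beyond about 50% at 5 µM, limit read from the data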
Measles CPE = protection of cells from measles virus. Measles virus-infected cells, CPE protection, absorbance. protection (pct of control), % at 4 µM. hit rate 1.5% among 140,000; in the data active = protection mostly above about 24%, no sharp cut-off; inactive = mostly below about 26%
CYP2C9 act = activators of human CYP2C9. recombinant CYP2C9, luciferin-H conversion, luminescence; hits give high values; factor 1 = untreated enzyme, 0 = blocked. AID 1024. P11712. activation factor at 5 µM. hit rate 1.4% among 96,000;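 active = activation factor of 2 or more for CYP2C9 at a 5 µM dose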;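 also: 0 = sulfaphenazole-blocked wells and 1 = vehicle-only wells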
CYP2C19 inhib = inhibitors of human CYP2C19; inhibition, % at 5 µM; hit rate 21% among 96,000; CYP2C19 Supersomes, luciferin-H EGE luminescence, 30 min; AID 778; P33261;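 active = CYP2C19 inhibition above a set limit at 5 µM in the primary screen, cut at about 50% in these data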;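 also: plate controls were negative control wells for no effect and 2.5 mM tranylcypromine positive control for full effect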
* marks the source's active call; other numbers are inactive results.

What do the screens show for `COC(=O)C1(C(F)(F)F)N=C2Sc3ccccc3N2C(N2CCOCC2)=N1` (stereo not drawn)?
CYP2C19 activ: 0.8; CYP2C9 inh: 8; Measles CPE: 4; CYP2C9 act: 0.9; CYP2C19 inhib: 23

How did CCCCN(CCCNc1ncnc2nc[nH]c12)c1ccccc1 do in these assays?
CYP2C19 activ: 0.8; CYP2C9 inh: 56*; Measles CPE: 16; CYP2C9 act: 0.4; CYP2C19 inhib: 19

How did COc1ccccc1-n1c(SCC(=O)N2CCCCC2)nnc1-c1ccccc1O do in these assays?
CYP2C19 activ: 0.7; CYP2C9 inh: 35; Measles CPE: 18; CYP2C9 act: 0.7; CYP2C19 inhib: 27

What do the screens show for `CCOc1nc(NCCO)nc(NCCC2=CCCCC2)n1`?
Measles CPE: 22

Results for COc1cccc(N2CCN(C3CC(=O)N(c4ccc(F)c(Cl)c4)C3=O)CC2)c1 (stereo not drawn) ?
CYP2C19 activ: 0.7; CYP2C9 inh: 55*; Measles CPE: 2; CYP2C9 act: 0.4; CYP2C19 inhib: 31

What do the screens show for `COc1ccc(CNC(=O)c2cc3c(=O)n4ccccc4nc3n(Cc3cccnc3)c2=N)cc1`?
CYP2C19 activ: 1; CYP2C9 inh: 5; Measles CPE: 5; CYP2C9 act: 1; CYP2C19 inhib: 4

How did CCOc1ccc(S(=O)(=O)N(CC(N)=O)c2ccc(C)cc2)cc1 do in these assays?
CYP2C19 activ: 0.3; CYP2C9 inh: 41; Measles CPE: 6; CYP2C9 act: 0.6; CYP2C19 inhib: 71*

How did N#CCSc1nnc(COc2cccc3ccccc23)n1-c1ccccc1 do in these assays?
CYP2C19 activ: 0.1; CYP2C9 inh: 96*; Measles CPE: 0; CYP2C9 act: 0; CYP2C19 inhib: 91*

Results for CC1(c2ccccc2)NC(=O)N(CC(=O)NC(=O)NC2CCCC2)C1=O (stereo not drawn) ?
CYP2C19 activ: 0.5; CYP2C9 inh: 21; Measles CPE: 18; CYP2C9 act: 0.8; CYP2C19 inhib: 53*

What do the screens show for `COc1ccc(OC)c(N(CC(=O)NCc2ccncc2)S(C)(=O)=O)c1`?
CYP2C19 activ: 0.2; CYP2C9 inh: 52*; Measles CPE: 9; CYP2C9 act: 0.5; CYP2C19 inhib: 78*

How did O=C(O)c1ccc(COc2ccc(CO)cc2Cl)cc1 do in these assays?
CYP2C19 activ: 1; CYP2C9 inh: -2; Measles CPE: 9; CYP2C9 act: 1; CYP2C19 inhib: 0

What do the screens show for `O=C(Nc1ccccc1C(=O)N1CCOCC1)c1cccc(S(=O)(=O)N2CCCC2)c1`?
CYP2C19 activ: 1.1; CYP2C9 inh: 3; Measles CPE: 4; CYP2C9 act: 1; CYP2C19 inhib: -9

How did CCOC(=O)C1CCN(c2c(NCCN3CCN(c4ccccc4)CC3)c(=O)c2=O)CC1 do in these assays?
CYP2C19 activ: 1; CYP2C9 inh: -4; Measles CPE: 12; CYP2C9 act: 1; CYP2C19 inhib: -1

How did CCc1ccccc1NC(=O)/C(C#N)=C\c1ccc(Sc2ccccc2)o1 do in these assays?
CYP2C19 activ: 0.8; CYP2C9 inh: 19; Measles CPE: 0; CYP2C9 act: 0.8; CYP2C19 inhib: 23

How did Cc1cc(NC(=O)c2cc3n(n2)C(C(F)(F)F)CC(c2ccco2)N3)no1 (stereo not drawn) do in these assays?
CYP2C19 activ: 0.9; CYP2C9 inh: 51*; Measles CPE: 19; CYP2C9 act: 0.5; CYP2C19 inhib: 13

How did CC1=NN(Cc2ccccc2)C(=O)/C1=C\c1ccc(N(C)C)cc1 do in these assays?
CYP2C19 activ: 1; CYP2C9 inh: -5; Measles CPE: 7; CYP2C9 act: 1.1; CYP2C19 inhib: -2

Results for NCCc1ccc(O)c(O)c1 ?
Measles CPE: 27

What do the screens show for `CCc1cc(-c2n[nH]c(=S)n2-c2ccccc2C)cs1`?
CYP2C19 activ: 0.6; CYP2C9 inh: 52*; Measles CPE: 7; CYP2C9 act: 0.5; CYP2C19 inhib: 43

Results for COc1ccccc1-n1cnc2c(c1=O)c1nc3ccccc3nc1n2CCc1ccccc1 ?
Measles CPE: 7

How did CCOc1ccc(C2C(C(=O)OC)=C(C)N=C3SCCC(=O)N32)cc1OCC (stereo not drawn) do in these assays?
CYP2C19 activ: 0.9; CYP2C9 inh: 26; Measles CPE: 7; CYP2C9 act: 0.7; CYP2C19 inhib: 12

Results for Cc1ccc(-n2c(C)c3c(C)nnc(C)c3c2C)cc1C ?
CYP2C19 activ: 0.5; CYP2C9 inh: 8; Measles CPE: 3; CYP2C9 act: 0.9; CYP2C19 inhib: 45

Results for CC1CCCCN1S(=O)(=O)c1ccc(NC(=O)c2ccco2)cc1 (stereo not drawn) ?
CYP2C19 activ: 0.4; CYP2C9 inh: 72*; Measles CPE: 3; CYP2C9 act: 0.3; CYP2C19 inhib: 59*

How did CCOC(=O)C1=C(C)NC(SCC(=O)O)=C(C#N)C1c1ccco1 (stereo not drawn) do in these assays?
CYP2C19 activ: 1; CYP2C9 inh: 41; Measles CPE: 8; CYP2C9 act: 0.6; CYP2C19 inhib: -2
